Test systems include NCI-H23 lung; NCI-H226 lung; HOP-62 NSCLC; NCI-H460 lung; HOP-92 NSCLC; NCI-H522 lung; A549/ATCC NSCLC; 786-0 renal; COLO 205 colon.
Experiment in all cases: NCI-60 one-dose screen, 48 h (100 = growth as untreated, 0 = no growth, -100 = all killed)
Holding throughout (conditions): 10 µM

About 83,000 compounds went through this panel and 20% of them were active in at least one assay; those are over-represented in the sample as a whole.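 Testing used 96-well plates and a 48-hour single-concentration exposure. Example: -40 means 40% of the starting cells died.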 Values without a mark were called inactive. Active and inactive are the calls of the source. How the source made its calls: active means growth percent below 10; inactive means the rest.

Turning to `O=S(=O)(O)c1ccc(Cl)cc1`, the growth is 96% with NCI-H23 lung; 97.3% with NCI-H226 lung; 95.2% in the experiment with HOP-62 NSCLC; 103% in the experiment on NCI-H460 lung; 117% in the experiment on HOP-92 NSCLC; 94.6% in the experiment on NCI-H522 lung. In addition, the growth was 97% with A549/ATCC NSCLC, 111% in the experiment on 786-0 renal and 109% with COLO 205 colon.
As for `O=C(O)c1cn(C2CC2)c2cc(N3CCN(C(=O)c4cc(-c5ccc(Cl)cc5)nc5ccccc45)CC3)c(F)cc2c1=O`, the growth was 82.2% with NCI-H23 lung; 92.3% in the experiment with NCI-H226 lung; 82.1% in the experiment with HOP-62 NSCLC; 96.1% in the experiment on NCI-H460 lung; 90.1% in the experiment on HOP-92 NSCLC; 86.4% with NCI-H522 lung. Moreover, the growth in the experiment on A549/ATCC NSCLC was 94.4%; with 786-0 renal, 88.3%; in the experiment with COLO 205 colon, 110%.
`Cc1ccc(NCCN(C)CC(C)O)c2c(=O)c3ccccc3sc12` (stereo unspecified): the growth in the experiment with NCI-H23 lung was 57.4%; in the experiment on NCI-H226 lung, 66.1%; with HOP-62 NSCLC, 48%; with NCI-H460 lung, 15.6%; with HOP-92 NSCLC, 32.4%; with NCI-H522 lung, 44.4%. The values for the growth in the experiment with A549/ATCC NSCLC, in the experiment on 786-0 renal and with COLO 205 colon were 21.6%, 40.5% and -43.3% (active), respectively.
Consider `COc1cc(C)ccc1Oc1nc(Nc2ccc(N3CCOCC3)cc2)ncc1NC(=O)Nc1cc(C(F)(F)F)cc(C(F)(F)F)c1`, for which the growth in the experiment on NCI-H23 lung is 72%; in the experiment with NCI-H226 lung, 84.3%; with HOP-62 NSCLC, 58.5%; in the experiment with NCI-H460 lung, 24.7%; in the experiment with HOP-92 NSCLC, 66.8%; in the experiment with NCI-H522 lung, 73.2%. The growth with A549/ATCC NSCLC was 14.5%; with 786-0 renal, 55%; in the experiment on COLO 205 colon, 109%.
On to `O=C(Nc1ccc(F)cc1)c1cc2ccccc2cc1O`, for which the growth with NCI-H23 lung is 61.8%; in the experiment with NCI-H226 lung, 74.2%; with HOP-62 NSCLC, 78.7%; in the experiment on NCI-H460 lung, 80.5%; in the experiment on HOP-92 NSCLC it was 2.82% (active); in the experiment with NCI-H522 lung, 56.5%. Further, the growth was 75.8% with A549/ATCC NSCLC, 93.5% with 786-0 renal and 95.5% with COLO 205 colon.
In the case of `COc1ccc(/C=C/C(=O)C(=O)/C=C/c2ccc(OC)c(OC)c2)cc1OC`, the growth in the experiment with NCI-H23 lung was 21.6%; in the experiment with NCI-H226 lung, 38.9%; in the experiment with HOP-62 NSCLC, 93.2%; with NCI-H460 lung, 51.7%; in the experiment with HOP-92 NSCLC it was 109%; in the experiment with NCI-H522 lung, 47.8%. Moreover, the growth is 69.9% in the experiment on A549/ATCC NSCLC, 3.43% (active) in the experiment with 786-0 renal and -20.8% (active) in the experiment with COLO 205 colon.
On to `O=C(CSc1nnc(-c2ccc(Cl)cc2)o1)Nc1ccc(C(=O)/C=C/c2ccc(Cl)cc2)cc1`, for which the growth in the experiment on NCI-H23 lung was 87.7%; in the experiment with NCI-H226 lung it was 93.3%; in the experiment on HOP-62 NSCLC, 95.8%; in the experiment with NCI-H460 lung, 98.2%; in the experiment with HOP-92 NSCLC, 106%; in the experiment on NCI-H522 lung, 86.8%. The results for the growth in the experiment on A549/ATCC NSCLC, in the experiment with 786-0 renal and in the experiment with COLO 205 colon were 95.6%, 99.9% and 117%, respectively.
Consider `CCn1cc(C(=O)O)c(=O)c2cc(F)c(N3CCNCC3)cc21`, for which the growth in the experiment with NCI-H23 lung was 108%; in the experiment on NCI-H226 lung, 92.3%; in the experiment with HOP-62 NSCLC, 108%; in the experiment with NCI-H460 lung, 104%; with HOP-92 NSCLC, 115%; in the experiment on NCI-H522 lung, 104%. The growth with A549/ATCC NSCLC is 103%; with 786-0 renal, 108%; in the experiment with COLO 205 colon, 102%.
With `CC(C)c1ccc(C(C)C(=O)N(CC2=C(C(C)c3ccccn3)c3ccccc3C2)C(C)C)cc1` (stereo unspecified), the growth is 26.3% in the experiment with NCI-H23 lung; 57.1% with NCI-H226 lung; 59.2% in the experiment with HOP-62 NSCLC; 23.1% in the experiment with NCI-H460 lung; 20.3% in the experiment on HOP-92 NSCLC; 24.9% in the experiment with NCI-H522 lung. In addition, the growth is 36% with A549/ATCC NSCLC, 40.9% in the experiment with 786-0 renal and 35.7% with COLO 205 colon.
Regarding `C/C=C/CSC(C)(C)C(=O)NC`, the growth in the experiment with NCI-H23 lung is 102%; in the experiment on NCI-H226 lung, 100%; in the experiment with HOP-62 NSCLC, 89.7%; in the experiment with NCI-H460 lung, 104%; in the experiment with HOP-92 NSCLC it was 104%; in the experiment on NCI-H522 lung, 86%. Further, the growth in the experiment on A549/ATCC NSCLC is 88.7%; in the experiment with 786-0 renal, 108%; in the experiment with COLO 205 colon, 119%.
In the case of `CC(C)(C)OC(=O)N1CCc2c(sc3ncnc(N/N=C/c4cccc5ccccc45)c23)C1`, the growth with NCI-H23 lung was 12.9%; with NCI-H226 lung, 31%; with HOP-62 NSCLC, 27.8%; with NCI-H460 lung it was 4.98% (active); with HOP-92 NSCLC, 25.6%; with NCI-H522 lung, 16%. For the same compound, the figures for the growth in the experiment with A549/ATCC NSCLC, with 786-0 renal and in the experiment with COLO 205 colon were 23.8%, 16.9% and 13.8%, respectively.
`O=C(CCl)Nc1ccc(Cc2ccc(NC(=O)CCl)cc2)cc1`: the growth with NCI-H23 lung is -10.4% (active); in the experiment on NCI-H226 lung, -16.2% (active); in the experiment on HOP-62 NSCLC, 33.2%; in the experiment with NCI-H460 lung, -29.3% (active); in the experiment on HOP-92 NSCLC, 46.3%; in the experiment on NCI-H522 lung, -81% (active). Besides, the growth is 25.3% with A549/ATCC NSCLC, -20.2% (active) in the experiment with 786-0 renal and -56.1% (active) with COLO 205 colon.
For `Cc1cccc(N=Cc2ccccc2O)c1C`, the growth in the experiment on NCI-H23 lung was 94.8%; in the experiment on NCI-H226 lung, 104%; in the experiment with HOP-62 NSCLC it was 103%; with NCI-H460 lung, 114%; with HOP-92 NSCLC, 97.3%; in the experiment with NCI-H522 lung, 114%. The figures for the growth in the experiment on A549/ATCC NSCLC, in the experiment on 786-0 renal and in the experiment with COLO 205 colon were 88.2%, 94.5% and 106%, respectively.
With `CN(C)CCCOc1cccc(NC2=C(Cl)C(=O)C(Nc3cccc(OCCCN(C)C)c3)=C(Cl)C2=O)c1`, the growth in the experiment on NCI-H23 lung is -67.1% (active); in the experiment with NCI-H226 lung it was -70% (active); in the experiment on HOP-62 NSCLC, -85.1% (active); in the experiment on NCI-H460 lung, 38.3%; in the experiment with HOP-92 NSCLC, -74.3% (active); with NCI-H522 lung it was -79.5% (active). The growth in the experiment with A549/ATCC NSCLC was 52%; in the experiment on 786-0 renal, -94.2% (active); in the experiment on COLO 205 colon it was -79.7% (active).

The values are drawn from PubChem BioAssay (NCI).
